Screening results (PubChem)
A selection: hits, their analogues and other compounds. The true share with any hit is near 2.4%.
Nrf2 activator: qHTS of Nrf2 Activators. AREc32 ARE-luciferase reporter (MCF7-derived line), luminescence, 24 h. Potency, µM (doses to about 46.1 µM), without a hit: at the top dose activation, usual class: activators. actives 0.31% (n = 410,000). AID 624171, 2012; also: % of control where 0% means no effect; nearly all actives have a fitted effect of over 65% in size
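Each well held 1000 AREc32 cells, which were incubated with compound for 24 hr at 37 deg C after overnight attachment, and ARE reporter activity was quantified by firefly luciferase luminescence.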
Epigenetic reg: Quantitative High-Throughput Screen for Regulators of Epigenetic Control; murine LDR cells, GFP reporter derepression, 30 h; actives 0.2% (n = 280,000); Potency, µM (top dose mostly 53.9 µM), for inactives: at the highest dose GFP activation, actives largely listed as activators; also: % of control where 0% means no effect; nearly all actives have a fitted effect of over 60% in size
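GFP-positive cell count by laser-scanning cytometry (objects 20–120 um) after 30 h, 37 C compound exposure of murine LDR cells; reporter is CMV-GFP integrated at a silenced locus, inducible by HDAC or DNMT inhibitors.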
PINK1 modulator: A Quantitative High throughput Screen to Identify Chemical Modulators of PINK1 Expression; PINK1 immunofluorescence, high-content cytometry, 24 h; Potency, µM (top dose mostly 76.6 µM), for inactives: at the top dose activation (PINK1 increase), usual class: activators; actives 0.2% (n = 410,000); active = well fitted activation curve with a large enough effect; inconclusive = small, poorly fitted or top-dose-only effect; cell line not stated here; also: % of control where 0% means no effect; nearly all actives have a fitted effect of over 65% in size
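PINK1 protein, normally rapidly degraded, was detected by immunofluorescence after 24 hour compound treatment of a stable cell line. Titration data (5 concentrations) came from laser-scanning cytometry, with CCCP-treated wells as controls.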
A549 viability: Nrf2 qHTS screen for inhibitors: counterscreen for cytotoxicity. actives 0.16% (n = 390,000). A549 ARE-Fluc cells, CellTiter-Fluor viability, 18-24 h. Potency, µM (doses to about 46 µM), without a hit: at the highest dose activity change, negative = cytotoxicity, most hits filed as inhibitors; also: % is scaled to controls: 0 for no effect and ±100 for the full control effect
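Cytotoxicity counterscreen: CellTiter-Fluor fluorescence was measured in A549 ARE_Fluc cells after 18-24 h of compound exposure in a concentration series. The subsequent BugLite luminescent read reports ARE-luciferase activity.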
Nrf2 block: Nrf2 qHTS screen for inhibitors. A549 ARE-Fluc reporter, luciferase luminescence, 18-24 h. Potency, µM (series often up to 46 µM), for inactives: top-dose activity change, negative = inhibition, usual class: inhibitors. actives 2.1% (n = 360,000); also: % is scaled to controls: 0 for no effect and ±100 for the full control effect; nearly all actives have a fitted effect of over 60% in size
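A549 ARE_Fluc cells, 5000/well, 5% FBS OPTI-MEM; compounds in dose-response, 18-24 h at 37 °C/5% CO2; CellTiter-Fluor viability read (Ex 405/Em 525), then BugLite luciferase luminescence = Nrf2 activity.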
The depositor's hits bear a star; ? = inconclusive; nt = no result shown; [ ] = dose if it differs, or a comment. Unless noted, calls follow the shape of the dose curve; as a rule, active = well fitted curve in the direction sought with a large enough effect; inconclusive = small, poorly fitted or top-dose-only effect, or another doubt; inactive = no such curve, though single readings can be large; an effect the other way counts as inactive or inconclusive. Potency is read from the fitted curve at half-maximal effect.

SMILES	Nrf2 activator	Epigenetic reg	PINK1 modulator	A549 viability	Nrf2 block
CC(=O)Nc1ccc(Oc2sc(C(=O)c3ccccc3)c(N)c2C#N)cc1	8.9µM*	6%	-2%	?	nt
Cc1cccc(NC(=O)C2CCN(S(=O)(=O)c3cccc4nsnc34)CC2)n1	-1%	-1%	0%	-2%	?
N#Cc1cc(C#N)c(SCC(=O)N2CC(=O)Nc3ccccc32)nc1N	4%	nt	18%	-1%	9%
COc1ccc(-c2ccc([C@H]3[C@@H]4C=CCC[C@@]4(C)C(=O)N3Cc3ccccc3)c(F)c2)cc1OC	-1%	-4%	3%	-6%	21µM*
N#Cc1c(-c2ccco2)cc(-c2ccc(F)cc2)nc1N	1µM*	-1%	8%	8%	nt
COc1ccc(C(=O)/C(C#N)=N/Nc2ccccc2[N+](=O)[O-])cc1	-1%	0%	?	1%	-9%
COc1ccc(-c2cc3nc(-c4ccccc4)cc(N4CCC(O)CC4)n3n2)cc1	-1%	1%	0%	-21%	?
Cc1noc(C)c1-c1ccc2ncnc(Nc3ccc(F)cc3)c2c1	nt	nt	0%	nt	nt
COC(=O)[C@@H]1CCCN1Cc1ccc2c(c1)CN(Cc1coc3ccc(C)cc3c1=O)CCO2	nt	nt	1%	nt	nt
COc1ccc(-c2cc(C)no2)cc1S(=O)(=O)Nc1cccc(C(F)(F)F)c1	1%	-1%	1%	5%	18µM*
Cc1ccc(NC(=O)NC(=O)CN2CCN(c3ccc(O)cc3)CC2)c(C)c1	0%	nt	9%	-14%	23µM*
O=C(Nc1nnc(CSCc2ccc(Cl)cc2)s1)c1cccc([N+](=O)[O-])c1	0%	1%	?	-16%	?
COc1cccc(C2(CC(=O)N3CCN(c4ccccn4)CC3)CC(=O)N(C3CCCC3)C2=O)c1 (stereo unspecified)	nt	nt	-1%	nt	nt
Cc1c(C(=O)N2CCC(C)CC2)sc2ncnc(N(C)c3ccccc3)c12	0%	0%	2%[38.3 µM]	-9%	18µM*
COC(=O)CN1C(=O)S/C(=C/c2ccc(N3CCCCC3)o2)C1=O	6%	?	8.9µM*	nt	-8%
Cc1cc(C)n(CC(O)COCc2ccccc2)n1 (stereo unspecified)	0%	10µM*	0%	-8%	-2%
COc1ccc(-c2nc3c4ccccc4n(CC(=O)Nc4cc(F)ccc4F)c(=O)n3n2)cc1	6%	2%	7%	2%	nt
O=C(CCl)Nc1ccc2c(c1)OCO2	14µM*	2%	12%	-3%	-1%
Cn1nc(-c2ccccc2)nc1-c1ccccc1	20%	nt	0%	5%	?
Cc1cccc(CNC(=O)c2cnn(-c3ncc(C)c(-c4cccs4)n3)c2C2CC2)n1	nt	nt	-1%	nt	nt
Cc1ccccc1Cn1c(=O)n(CC2CCC(C(=O)N3CCC(C)CC3)CC2)c(=O)c2sccc21 (stereo unspecified)	-1%	1%	0%	?	23µM*
COc1ccc(OC)c2sc(NC(=O)CCS(=O)(=O)c3ccccc3)nc12	5µM*	nt	0%	-9%	?
O=C(NCCc1ccc(Cl)cc1)c1c2c(nc3ccccc13)C(=O)N(C1CCCCC1)C2	0%	1%	3%	?	?
CCN1c2ccccc2NC2C1C(C(C)=O)C(=O)N2c1ccc(Cl)cc1 (stereo unspecified)	21%	25µM*	5%[38.3 µM]	-12%	?
CN(CC(=O)Nc1ccc(Cl)c(C(F)(F)F)c1)CC(=O)NC1CCCCC1	0%	nt	12%	?	12µM*
SMILES	Nrf2 activator	Epigenetic reg	PINK1 modulator	A549 viability	Nrf2 block
O=C1CCN(Cc2cccc(C(F)(F)F)c2)CCN1Cc1ccccn1	nt	nt	1%	nt	nt
O=C(c1cccc(F)c1F)N1CCOc2ccc(CN3CCN(Cc4ccccn4)CC3)cc2C1	nt	nt	0%	nt	nt
CCC(=O)N1N=C(c2ccc(NS(=O)(=O)c3ccc(C)cc3)cc2)CC1c1ccco1 (stereo unspecified)	0%	nt	0%	-19%	18µM*
CCOc1ccccc1NC(=O)CSc1nc2ccccc2nc1Cc1ccc(C)cc1	-1%	3%	8%	0%	nt
Fc1ccc(CNc2nc(-c3ccc(Cl)cc3)cc(C(F)(F)F)n2)cc1	-1%	0%	40µM*	-25%	-6%[9.27 µM]
O=C(NCc1ccccc1F)C1CCCN(C(=O)N2CCOc3ccccc32)C1 (stereo unspecified)	0%	0%	0%	7%	-12%
Cc1cc(C(=O)COC(=O)c2ccc([N+](=O)[O-])o2)c(C)n1CC1CCCO1 (stereo unspecified)	16µM*	-4%	2%	-2%	?
CCn1c(SCC(=O)N/N=C/C=C\c2ccccc2[N+](=O)[O-])nnc1-c1ccccc1	16%	-2%	-33%[38.3 µM]	-17%	16µM*
CC(C)NC(=O)c1ccc(-n2c(-c3ccccc3)cc3c2CCCC3)cc1	?	0%	-1%	13%	-2%
O=C1C2=C(Nc3ccccc3SC2c2ccccc2C(F)(F)F)c2ccccc21 (stereo unspecified)	6%	0%	13µM*	?	?
CN(C(=O)c1cccc(NC(=O)Cc2ccc(NC(=O)C3CCCN(C(=O)CCc4ccccc4)C3)cc2)c1)C1CC1 (stereo unspecified)	6%	nt	0%	-3%	?
Cc1ccc(-n2nnnc2SCC(=O)N2CCc3ccccc3C2)cc1	2%	-1%	6%[38.3 µM]	10%	5%
CC1CCN(c2nc3nonc3nc2Nc2ccc(F)cc2)CC1	4%	2%	0%	?	9.2µM*
O=C(C1CC12CCN(Cc1cccc3cccnc13)CC2)N1CCN(Cc2cccs2)CC1 (stereo unspecified)	nt	nt	1%	nt	nt
COc1ccc(C2Nc3ccccc3C(=O)N2Cc2ccccc2C(F)(F)F)cc1COc1ccc(NC(C)=O)cc1 (stereo unspecified)	nt	nt	nt	0%	-4%
COc1cc(C(=O)N2CCN(Cc3ccc4c(c3)OCO4)CC2)cc(OC)c1OC	3%	nt	-2%	-6%	5%
O=C(c1cc(-c2ccco2)on1)N1CCc2ccccc2C1	14µM*	-1%	3%[38.3 µM]	3%	?
CS(=O)(=O)N1CCN(c2ccc(NC(=O)c3ccc(-c4ccc(Cl)cc4)o3)cc2)CC1	-1%	0%	14µM*	-21%	nt
Cc1ccc(C)c(-c2nnc(NC(=O)c3ccc([N+](=O)[O-])o3)o2)c1	3.5µM*	nt	-1%	-25%	-8%
Cc1c(Cl)cccc1NC(=O)CSc1sc2c(O)cc(=O)[nH]c2c1C#N	0%	nt	0%	-9%	-2%
CCC1(C2CCN(Cc3ccccc3Cl)CC2)NC(=O)N(CC2COc3ccccc3O2)C1=O (stereo unspecified)	nt	nt	1%	nt	nt
Cc1ccc2nc(SCC(=O)Nc3ccc4sc(C)nc4c3)c(C#N)cc2c1	0%	5.6µM*	?	-8%	10%
Cc1cc(C)c2c(c1)/C(=N/Nc1ccc(S(N)(=O)=O)cc1[N+](=O)[O-])CCC2	0%	3%	4%	14%	7%
O=C(Nc1cccs1)Nc1ccccc1Cl	24%	2%	0%	-13%	-29%
CC(C)Oc1ccc(CNC(=O)c2cccc(NC(=O)N3CCSc4ncccc43)c2)cc1	3%	1%	-2%	4%	23µM*
Cc1ccc(-n2c(C)nc3c(cnn3-c3ccc(F)cc3)c2=O)cc1	-1%	0%	-1%	-11%	15µM*
CC(=O)c1cccc(-n2nnnc2SCC(=O)Nc2ccccc2N2CCCCC2)c1	3%	-1%	-2%	-15%	23µM*
Cc1ccc(NC(=O)c2cnc(SCC(=O)N3CCCc4ccccc43)n(C)c2=O)cc1	0%	2%	19%	1%	nt
